# Data: the supplement of paper PMC12669032
# Values without a mark were called inactive.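 Rule for the calls: active = AUC reduced over 20% with Padj below 0.05 in at least 2 of 3 replicates; inactive = otherwise.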
# How the values were obtained:
# Assay in all cases: growth AUC relative to DMSO control (median of replicates) (fraction); higher = more growth (less inhibition), active = hit call of the paper
# Details in all cases: 20 µM; 24 h
# Akkermansia muciniphila = test system: Akkermansia muciniphila
# In short: (§1)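 Gut bacterial monocultures were grown anaerobically at 37 °C in mGAM, starting at OD600 0.05, with 20 µM compound (1% DMSO) in round-bottom 96-well plates under pierced gas-permeable seals. OD600 was read hourly for 24 h. Area under the growth curve (minimum OD set to 0) was normalised to the plate median of DMSO controls, or to row and column medians on the industrial chemical plate. The value is the median of three biological replicates grown on separate days.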
# Bacteroides caccae = test system: Bacteroides caccae
# In short: as §1
# Bacteroides clarus = test system: Bacteroides clarus
# In short: as §1
# Bacteroides dorei = test system: Bacteroides dorei
# In short: as §1
# Bacteroides stercoris = test system: Bacteroides stercoris
# In short: as §1
# [1] = test system: Bacteroides thetaiotaomicron
# In short: as §1
# Bacteroides uniformis = test system: Bacteroides uniformis
# In short: as §1
# [2] = test system: Bifidobacterium longum subsp. longum
# In short: as §1
# Clostridium difficile = test system: Clostridium difficile
# In short: as §1
# Collinsella aerofaciens = test system: Collinsella aerofaciens
# In short: as §1
# Coprococcus comes = test system: Coprococcus comes
# In short: as §1
# Escherichia coli ED1a = test system: Escherichia coli ED1a
# In short: as §1
# Escherichia coli IAI1 = test system: Escherichia coli IAI1
# In short: as §1
# Eubacterium rectale = test system: Eubacterium rectale
# In short: as §1
# [3] = test system: Fusobacterium nucleatum subsp. animalis
# In short: as §1
# Lactobacillus gasseri = test system: Lactobacillus gasseri
# In short: as §1
# Lactobacillus paracasei = test system: Lactobacillus paracasei
# In short: as §1
# Odoribacter splanchnicus = test system: Odoribacter splanchnicus
# In short: as §1
# [4] = test system: Parabacteroides distasonis
# In short: as §1
# Parabacteroides merdae = test system: Parabacteroides merdae
# In short: as §1
SMILES,growth AUC (Akkermansia muciniphila),growth AUC (Bacteroides caccae),growth AUC (Bacteroides clarus),growth AUC (Bacteroides dorei),growth AUC (Bacteroides stercoris),growth AUC [1],growth AUC (Bacteroides uniformis),growth AUC [2],growth AUC (Clostridium difficile),growth AUC (Collinsella aerofaciens),growth AUC (Coprococcus comes),growth AUC (Escherichia coli ED1a),growth AUC (Escherichia coli IAI1),growth AUC (Eubacterium rectale),growth AUC [3],growth AUC (Lactobacillus gasseri),growth AUC (Lactobacillus paracasei),growth AUC (Odoribacter splanchnicus),growth AUC [4],growth AUC (Parabacteroides merdae)
COc1cc(OC)nc(NC(=O)NS(=O)(=O)c2c(-c3nnn(C)n3)cnn2C)n1,1.13,0.99,1,0.94,1.08,1.01,1,1.01,0.961,0.978,1.01,1.01,0.988,1.1,1.02,0.873,1.04,1.03,0.845,1.03
CON=C(Cc1cccnc1)c1ccc(Cl)cc1Cl,1.06,0.889,0.971,0.938,1.28,0.91,0.921,0.998,1,0.945,0.94,1,0.986,0.919,1.03,1.03,1.18,0.821,1.04,1.01
CCOc1ccc(C2(C(=O)OC(C#N)c3cccc(Oc4ccccc4)c3)CC2(Cl)Cl)cc1 (stereo not given),1.08,0.968,1.02,0.94,1.04,0.993,0.957,0.911,1.01,0.982,1.03,1.01,0.981,1.06,1.07,0.848,1,1.03,0.93,0.943
COc1cc(OC)nc(NC(=O)NS(=O)(=O)c2c(Cl)nc3ccccn23)n1,1.06,1.02,1,1.02,1.1,1,1.02,1.02,1,1.03,0.981,1.01,1.01,1.01,1.13,1.06,1.11,0.984,1.02,1.04
Clc1ccc(Sc2cc(Cl)c(Cl)cc2Cl)cc1,1.05,0.943,0.993,1.04,0.985,0.98,0.984,0.986,1,0.936,0.964,0.972,0.984,0.943,1.04,0.86,1.05,1.1,1.01,0.976
CCc1cccc(C)c1N(C(=O)CS(=O)(=O)[O-])C(C)COC.[Na+] (stereo not given),1.08,0.952,0.987,0.91,0.951,0.727 (active),0.993,0.954,0.991,0.923,0.948,0.954,0.941,1.05,0.881,0.91,1.02,0.908,0.925,0.941
CCNc1nc(NCC)nc(OC)n1,0.914,1.02,1.02,1,1.01,0.967,0.992,0.957,1,0.992,1.05,1.03,0.975,1,1.01,0.921,0.977,1.01,1.04,1
C[S+](C)CCC(=O)O.[Cl-],0.964,1.03,0.974,1.04,0.974,1,1.01,1.01,1.01,0.986,0.97,0.985,1.01,0.923,0.939,1.08,1.01,0.979,0.959,1.02
CC(C)COC(=O)COc1cc(Cl)c(Cl)cc1Cl,0.952,0.864,0.993,0.971,1.15,0.978,1.01,1.03,1,0.91,1,1.01,0.998,1.02,1.01,0.91,1.08,0.969,0.971,0.946
CCCN(CCOc1c(Cl)cc(Cl)cc1Cl)C(=O)NC=O,1.04,0.938,0.948,0.947,1.07,0.94,0.957,0.968,1.01,0.995,0.965,1.04,0.993,1.02,1.01,1.09,0.9,0.956,0.925,0.991
COc1nc(NC(=O)NS(=O)(=O)c2ccccc2C(F)(F)F)nc(C(F)(F)F)n1,1.06,1.03,0.979,0.971,1,0.974,1,1.01,0.987,1.01,1.01,0.99,1,0.979,0.988,0.899,0.986,1.06,0.996,0.964
O=c1cccc2n1CCn1c-2cccc1=O,1.11,1.03,0.986,0.918,1,0.995,1.02,0.969,0.993,0.98,1.01,0.992,0.968,0.956,0.971,0.982,1.02,0.982,1.04,1.01
CCCCOC(=O)COc1ccc(Cl)cc1Cl,1.06,0.975,1.02,0.996,1.09,0.987,1.02,0.965,0.999,0.957,0.991,0.981,1.03,0.979,1.08,1.06,0.839,0.946,0.994,0.979
O.O=C(Nc1ccc([N+](=O)[O-])cc1Cl)c1cc(Cl)ccc1O,0.828,0.0261 (active),0.00802 (active),0.0256 (active),0.00906 (active),0.00758 (active),0.0308 (active),0.0965 (active),0.328 (active),0.865,0.884,1,0.973,0.952,0.741,0.15 (active),0.3 (active),0.039 (active),0.0373 (active),0.0254 (active)
c1ccc2cc3ccccc3cc2c1,0.776 (active),0.972,1,1,1.01,0.987,0.999,0.81,0.997,0.961,0.927,0.987,0.967,1.27,1.01,0.914,0.923,0.999,0.758,0.958
O=S(=O)(Cc1ccc(Cl)cc1)c1ccc(Cl)cc1,0.848,1,0.981,1.02,1.12,0.963,0.997,1.03,1.01,1.01,0.978,0.97,1.02,1.02,0.977,1.04,1.03,0.995,1,0.98

SMILES,growth AUC (Akkermansia muciniphila),growth AUC (Bacteroides caccae),growth AUC (Bacteroides clarus),growth AUC (Bacteroides dorei),growth AUC (Bacteroides stercoris),growth AUC [1],growth AUC (Bacteroides uniformis),growth AUC [2],growth AUC (Clostridium difficile),growth AUC (Collinsella aerofaciens),growth AUC (Coprococcus comes),growth AUC (Escherichia coli ED1a),growth AUC (Escherichia coli IAI1),growth AUC (Eubacterium rectale),growth AUC [3],growth AUC (Lactobacillus gasseri),growth AUC (Lactobacillus paracasei),growth AUC (Odoribacter splanchnicus),growth AUC [4],growth AUC (Parabacteroides merdae)
[S],1.05,0.954,1,1.07,1.07,1.02,1.06,1.01,1.01,0.946,0.956,0.976,0.963,1.04,1.01,0.959,1.01,1.03,0.986,1
COC(=O)C(C)Oc1cc(Cl)c(Cl)cc1Cl (stereo not given),0.978,0.982,1,1.04,1.22,0.982,0.978,1.03,1.03,0.982,1,0.985,1.05,0.975,1.03,1.12,0.883,0.927,0.994,0.974
CC(C)OC(=O)N[C@H](C(=O)N[C@H](C)c1nc2ccc(F)cc2s1)C(C)C,1.17,0.963,0.997,0.934,0.982,1.01,0.93,1.06,0.942,0.964,1.06,0.989,1,1.13,1.16,0.859,1.03,1.02,0.847,1
CC(C)N(C(=O)C(=O)O)c1ccc(F)cc1,1.04,1.02,1.03,1.02,1.23,1.02,0.993,1.05,1.03,1.01,0.985,1.03,1.02,1.05,1.18,1.05,1,1.04,1,1.01
NC1=C(Cl)C(=O)c2ccccc2C1=O,0.886,1.12,0.716 (active),0.965,0.83,0.906,0.88,0.887,0.938,1.01,1,0.896,0.804,1.19,1.25,0.863,0.995,0.876,0.528 (active),0.88
Br[C@@H]1CC[C@@H](Br)[C@@H](Br)CC[C@@H](Br)[C@@H](Br)CC[C@H]1Br,1.01,0.983,0.795 (active),0.924,0.573 (active),0.967,0.928,0.779 (active),1.01,0.796 (active),0.934,0.897,0.979,1,1.01,0.947,0.996,0.983,0.682 (active),0.931
CCCCC(CC)CN1C(=O)C2C(C1=O)[C@H]1C=C[C@@H]2C1 (mixture of isomers),1.11,1,1.03,0.974,1.06,0.985,0.972,1.05,1.03,1.12,1.03,1.01,1.03,0.93,1.01,1.06,1.04,1.03,0.79 (active),0.977
Nc1ccc(S(=O)(=O)Nc2cnc3ccccc3n2)cc1,0.923,1.01,0.99,1.02,1.01,0.946,0.984,1.12,0.975,0.982,0.996,1,0.975,0.983,0.936,1.03,0.887,1.01,1.01,0.97
CC(C)(NC(=O)NCc1ccccc1Cl)c1ccccc1,1.12,1,1.03,0.925,0.951,1.02,0.983,1.08,1.01,0.96,1.02,1.04,1.03,1.03,1.02,0.978,0.986,1.05,1.02,0.994
CC(C)(NC(=O)C(Br)C(C)(C)C)c1ccccc1 (stereo not given),0.896,1.01,0.924,0.995,0.766,0.971,1.06,0.84,1.01,1.01,0.959,1.01,0.983,0.889,0.895,1.12,0.895,0.983,0.97,0.95
N[C@@H](Cc1cc(I)c(Oc2cc(I)c(O)c(I)c2)c(I)c1)C(=O)O,1.1,0.944,0.96,1.04,0.838,0.908,1.01,0.93,0.945,0.923,0.906,0.959,0.941,1.04,0.838,0.87,0.886,0.957,0.921,0.949
CC(C)N(C(=O)CS(=O)CC(=O)O)c1ccc(F)cc1 (stereo not given),0.994,0.965,0.94,0.969,0.988,0.987,0.958,1.03,1.01,1,0.957,1,0.941,0.829,0.969,1.01,0.97,1.06,1.08,0.977
CON(C(=O)c1cc(C)oc1C)C1CCCCC1,0.96,1,1,1,1.04,0.972,0.997,1.03,0.972,1.03,0.992,1.01,0.968,1,1.03,1.05,0.991,1.02,1.05,0.982
CCOC(=O)CSc1nc(C(C)(C)C)nn1C(=O)N(C)C,1.03,0.951,0.96,0.94,0.815,0.978,0.989,0.96,1.01,0.931,0.985,0.961,0.947,1.05,0.918,0.91,0.956,0.948,0.896,0.947
NC(=O)C1CO1 (stereo not given),0.657 (active),0.982,0.971,0.864,0.586 (active),0.972,0.912,0.929,1.01,0.933,0.93,0.957,0.946,0.989,0.923,0.995,1.02,0.949,0.895,0.946
COc1c(Cl)ccc(Cl)c1C(=O)O,0.878,0.997,0.975,1.01,0.961,1,0.947,0.926,1.01,1.04,1.01,0.99,0.986,0.912,0.914,1.26,0.919,0.978,1,1
